Laboratory results taken from PubChem BioAssay (Tox21).
“And” between values parts separate entries of the source, which are not always exact repeats. Equal entries are not always repeated. Results filed as inconclusive are left out. The source made the active and inactive calls. Unless noted, the call rests on the fitted dose curve; in most records, active means well fitted curve in the direction sought with a large enough effect in the repeat runs; inconclusive means weak or mixed curves; inactive means no such curve, though single readings can be large; an effect the other way counts as inactive or inconclusive.

Assays:
[1] = qHTS assay to identify small molecule agonists of the progesterone receptor (PR) signaling pathway - cell viability counter screen (AID 1346799; calls by dose curve; further: nearly all actives have a fitted effect of over 45% in size)
In short: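 Cytotoxicity measured by CellTiter-Glo luminescence (30 min, RT) in the same wells as the PR beta-lactamase agonist read. Those HEK293T cells had 16 h compound treatment at 37 C in 2% charcoal-stripped FBS medium.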

[2] = qHTS assay to identify small molecule agonists of the TGF-beta/Smad signaling pathway (AID 1346859; active means well fitted activation curve with a large enough effect in the signal ratio in the repeat runs, not every such curve was filed as active; the % refers to the signal ratio; further: series mostly up to about 77 µM)
In short: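 Fluorescence (ex 405 nm; em 460 and 530 nm) was read 2 h after LiveBLAzer FRET substrate at RT. The preceding compound treatment of overnight-plated SBE-bla HEK293T cells lasted 5 h at 37 C.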

[3] = biological target: Thyrotropin-releasing hormone receptor (Homo sapiens) (UniProt P34981); experiment: qHTS assay to identify small molecule antagonists of the thyrotropin-releasing hormone receptor (TRHR) signaling pathway (AID 1346877; active means well fitted inhibition curve with a large enough effect in the repeat runs, not every such curve was filed as active; further: potency means the concentration at half of the fitted maximal effect; on activity, negative = inhibition: series mostly up to about 51 µM)
In short: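 Human TRHR in HEK293 cells; inhibition of the intracellular calcium rise triggered by 1 nM TRH was followed by fluorescence over 3 min. Compounds were run at 15 concentrations, three replicates each.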

[4] = biological target: Thyrotropin-releasing hormone receptor (Homo sapiens) (UniProt P34981); experiment: qHTS assay to identify small molecule agonists of the thyrotropin-releasing hormone receptor (TRHR) signaling pathway (AID 1346891; calls by dose curve; further: potency means the concentration at half of the fitted maximal effect; on activation: series mostly up to about 58 µM)
In short: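 Agonist-mode intracellular calcium readout: kinetic fluorescence over 3 min at 1 s intervals after compound addition to TRHR-HEK293 cells (18 h seeded, 2 h dye-loaded at 37 C). Fifteen concentrations, triplicates.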

[5] = Human pregnane X receptor (PXR) small molecule agonists, qHTS cell viability counter screen (AID 1346977); further: nearly all actives have a fitted effect of over 50% in size; further: potency means the concentration at half of the fitted maximal effect
In short: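 Same-well viability read: CellTiter-Fluor added after 23 hr compound exposure, fluorescence measured 1 hr later. Cells were PXR-Luc HepG2 seeded at 2,000/well in 5% charcoal-stripped FBS medium, rested 5 hr before dosing at 37 C.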

[6] = Caspase-3/7 induction in CHO-K1 cells by small molecules, qHTS cell viability counter screen (AID 1346979); further: nearly all actives have a fitted effect of over 35% in size; further: potency means the concentration at half of the fitted maximal effect
In short: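 Cytotoxicity counter screen: CellTiter-Fluor added to compound-treated wild-type CHO-K1 cells at 16 h (37C, 5% CO2), fluorescence measured 1 h later; same wells as caspase-3/7 measurement.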

[7] = Caspase-3/7 induction in CHO-K1 cells by small molecules, qHTS assay (AID 1346980); further: nearly all actives have a fitted effect of over 15% in size; further: potency means the concentration at half of the fitted maximal effect
In short: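 Wild-type CHO-K1 cells exposed to compounds for 17hr at 37 C, 5% CO2. Caspase-3/7 activity then measured by Caspase-Glo 3/7 luminescence after 30min at room temperature.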

[8] = Caspase-3/7 induction in HepG2 cells by small molecules, qHTS cell viability counter screen (AID 1346981); further: nearly all actives have a fitted effect of over 30% in size; further: potency means the concentration at half of the fitted maximal effect; on activity change, negative = cytotoxicity: series mostly up to about 92 µM
In short: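 The parent HepG2 line is plated at 2,000 cells per well and rested 5 hr before compound pinning from DMSO stocks. Following a 16-hr treatment at 37 C, a fluorogenic live-cell substrate (CellTiter-Fluor) reports viability after 1 hr.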

[9] = biological target: Cytochrome P450 2D6 (Homo sapiens) (UniProt P10635); experiment: Cytochrome P450 Family 2 Subfamily D Member 6 (CYP2D6) small molecule antagonists: luciferase reporter qHTS assay (AID 1671196); further: nearly all actives have a fitted effect of over 50% in size; further: potency means the concentration at half of the fitted maximal effect; on activity change, negative = inhibition: series mostly up to about 120 µM
In short: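 Quantitative HTS of Tox21 chemicals against CYP2D6 using a luminescent proluciferin substrate. After NADPH addition, 1 h room-temperature reaction; luminescence recorded 20 min post detection reagent.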

[10] = biological target: Cytochrome P450 2C19 (Homo sapiens) (UniProt P33261); experiment: Cytochrome P450 Family 2 Subfamily C Member 19 (CYP2C19) small molecule antagonists: luciferase reporter qHTS assay (AID 1671197); further: nearly all actives have a fitted effect of over 65% in size; further: potency means the concentration at half of the fitted maximal effect; on activity change, negative = inhibition: series mostly up to about 120 µM
In short: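 Compounds were tested on CYP2C19 activity via proluciferin conversion to luciferin. The 37C, 1 h reaction followed NADPH addition; detection reagent stopped it.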

[11] = biological target: Cytochrome P450 1A2 (Homo sapiens) (UniProt P05177); experiment: Cytochrome P450 Family 1 Subfamily A Member 2 (CYP1A2) small molecule antagonists: luciferase reporter qHTS assay (AID 1671199); further: nearly all actives have a fitted effect of over 50% in size; further: potency means the concentration at half of the fitted maximal effect; on activity change, negative = inhibition: series mostly up to about 120 µM
In short: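 Quantitative high-throughput format using the P450-Glo CYP1A2 system. Reaction initiated by NADPH regeneration solution, 1 h at room temperature, then stopped with detection reagent; luminescence measured 20 min later.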

[12] = qHTS assay to identify small molecule antagonists of the TGF-beta/Smad signaling pathway - cell viability counter screen (AID 1346824); further: nearly all actives have a fitted effect of over 50% in size; further: potency means the concentration at half of the fitted maximal effect
In short: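 SBE-bla HEK 293T cells, incubated overnight, then compound plus 0.25 ng/mL TGF-beta1 (stock added) for 5 hr at 37 C. Viability was read in the same wells by CellTiter-Glo luminescence after 30 min at room temperature.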

[13] = qHTS assay to identify small molecule agonists of the TGF-beta/Smad signaling pathway - cell viability counter screen (AID 1346829); further: nearly all actives have a fitted effect of over 45% in size; further: potency means the concentration at half of the fitted maximal effect; on activity change, negative = cytotoxicity: top concentration of the series differs between compounds
In short: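 In parallel with the Smad reporter read, viability of HEK 293T cells stably carrying SBE-bla is quantified by ATP luminescence following 5 hr compound treatment.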

[14] = biological target: Nuclear receptor subfamily 1 group I member 2 (Homo sapiens) (UniProt O75469); experiment: Human pregnane X receptor (PXR) small molecule agonists, qHTS assay (AID 1346982); further: nearly all actives have a fitted effect of over 35% in size; further: potency means the concentration at half of the fitted maximal effect
In short: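 After plating in 5% charcoal-stripped FBS and a 5 hr rest, PXR-Luc HepG2 cells received compounds in DMSO. Following 24 hr at 37 C, ONE-Glo was added and light output read.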

[15] = biological target: Cytochrome P450 2C9 (Homo sapiens) (UniProt P11712); experiment: Cytochrome P450 Family 2 Subfamily C Member 9 (CYP2C9) small molecule antagonists: luciferase reporter qHTS assay (AID 1671198); further: nearly all actives have a fitted effect of over 50% in size; further: potency means the concentration at half of the fitted maximal effect; on activity change, negative = inhibition: series mostly up to about 120 µM
In short: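 P450-Glo proluciferin substrate with CYP2C9 enzyme; 10 min RT preincubation, then NADPH regeneration 1 h at 37C; luciferin detection reagent 20 min RT, luminescence in relative luminescence units.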

[16] = Caspase-3/7 induction in HepG2 cells by small molecules, qHTS assay (AID 1346978); further: nearly all actives have a fitted effect of over 15% in size; further: potency means the concentration at half of the fitted maximal effect
In short: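 Wild-type HepG2 cells, 2,000/well, settled 5 hr at 37 C and 5% CO2, then compound-treated for 17 hr; caspase-3/7 activity read by luminescent Caspase-Glo 3/7 after 30 min at room temperature.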

[17] = biological target: Nuclear receptor subfamily 1 group I member 2 (Homo sapiens) (UniProt O75469); experiment: CYP3A4 induction through human pregnane X receptor (PXR) by small molecules, qHTS assay (AID 1346984); further: nearly all actives have a fitted effect of over 40% in size
In short: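 Human PXR activation is tracked via CYP3A4 promoter-luciferase in DPX-2 (HepG2) cells. Compounds treat cells for 24hr at 37C, and luminescence is read after One-Glo.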

[18] = biological target: Nuclear receptor subfamily 1 group I member 2 (Homo sapiens) (UniProt O75469); experiment: Human pregnane X receptor (PXR) activation by small molecules, qHTS assay (AID 1346985); further: nearly all actives have a fitted effect of over 40% in size; further: potency means the concentration at half of the fitted maximal effect
In short: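 DPX-2 cells (HepG2 co-transfected with a PXR response element and a CYP3A4-promoter luciferase construct) were seeded at 2,000 per well, rested 5 hr at 37C, then exposed to DMSO-dissolved compounds for 24 hr. Activation was read as luciferase luminescence.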
On the % scale 0 is the no-effect control and ±100 the full control effect.

Chain of Cytochrome P450 1A2 (Homo sapiens) (P05177 whole entry, looked up): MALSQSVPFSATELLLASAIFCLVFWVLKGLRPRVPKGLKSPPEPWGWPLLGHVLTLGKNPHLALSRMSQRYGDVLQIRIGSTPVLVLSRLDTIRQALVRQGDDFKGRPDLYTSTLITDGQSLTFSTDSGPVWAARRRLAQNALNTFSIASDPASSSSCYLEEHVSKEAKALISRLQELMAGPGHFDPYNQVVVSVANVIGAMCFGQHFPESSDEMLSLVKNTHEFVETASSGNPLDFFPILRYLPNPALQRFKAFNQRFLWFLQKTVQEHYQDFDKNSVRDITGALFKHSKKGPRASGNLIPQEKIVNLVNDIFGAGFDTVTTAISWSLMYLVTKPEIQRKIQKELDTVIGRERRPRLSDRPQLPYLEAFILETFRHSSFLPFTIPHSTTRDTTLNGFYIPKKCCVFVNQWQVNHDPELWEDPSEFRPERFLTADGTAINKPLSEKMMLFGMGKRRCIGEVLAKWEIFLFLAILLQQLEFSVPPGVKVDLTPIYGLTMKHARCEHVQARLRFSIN
Chain of Cytochrome P450 2C19 (Homo sapiens) (P33261 whole entry, looked up): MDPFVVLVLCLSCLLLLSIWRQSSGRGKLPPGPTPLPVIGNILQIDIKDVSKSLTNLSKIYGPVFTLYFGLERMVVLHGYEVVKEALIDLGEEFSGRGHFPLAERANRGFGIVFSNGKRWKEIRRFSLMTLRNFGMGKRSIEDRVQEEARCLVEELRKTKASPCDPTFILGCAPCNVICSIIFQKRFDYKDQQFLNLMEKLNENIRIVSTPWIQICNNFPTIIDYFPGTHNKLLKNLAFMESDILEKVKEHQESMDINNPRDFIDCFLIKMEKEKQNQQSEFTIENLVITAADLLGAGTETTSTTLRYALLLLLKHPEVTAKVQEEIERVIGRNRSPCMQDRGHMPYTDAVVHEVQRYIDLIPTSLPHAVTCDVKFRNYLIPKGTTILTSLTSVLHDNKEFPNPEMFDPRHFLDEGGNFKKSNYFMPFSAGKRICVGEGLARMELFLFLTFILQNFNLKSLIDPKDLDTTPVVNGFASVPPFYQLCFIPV
Chain of Nuclear receptor subfamily 1 group I member 2 (Homo sapiens) (O75469 whole entry, looked up): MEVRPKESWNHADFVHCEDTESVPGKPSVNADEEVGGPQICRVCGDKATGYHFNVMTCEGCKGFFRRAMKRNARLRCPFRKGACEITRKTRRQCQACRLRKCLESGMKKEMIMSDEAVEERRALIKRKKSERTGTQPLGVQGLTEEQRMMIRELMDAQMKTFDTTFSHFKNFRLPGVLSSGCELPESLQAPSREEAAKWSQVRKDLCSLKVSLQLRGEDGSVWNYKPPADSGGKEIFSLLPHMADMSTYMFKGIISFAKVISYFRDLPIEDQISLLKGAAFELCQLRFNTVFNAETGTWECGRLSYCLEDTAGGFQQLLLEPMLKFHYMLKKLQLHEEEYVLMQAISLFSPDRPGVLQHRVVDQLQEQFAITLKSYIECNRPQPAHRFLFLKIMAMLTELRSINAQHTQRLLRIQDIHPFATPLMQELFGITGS
Chain of Thyrotropin-releasing hormone receptor (Homo sapiens) (P34981 whole entry, looked up): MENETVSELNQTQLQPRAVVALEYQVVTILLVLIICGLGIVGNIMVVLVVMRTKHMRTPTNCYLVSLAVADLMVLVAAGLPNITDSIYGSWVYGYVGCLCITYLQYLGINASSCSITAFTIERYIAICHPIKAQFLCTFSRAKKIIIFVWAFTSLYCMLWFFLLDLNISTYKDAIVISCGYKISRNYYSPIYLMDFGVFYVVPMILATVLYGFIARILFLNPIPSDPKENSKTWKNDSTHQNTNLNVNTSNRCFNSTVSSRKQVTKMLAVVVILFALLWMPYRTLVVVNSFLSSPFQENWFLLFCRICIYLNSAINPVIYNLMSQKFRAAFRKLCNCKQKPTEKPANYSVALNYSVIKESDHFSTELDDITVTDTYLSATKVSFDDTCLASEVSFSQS
Chain of Cytochrome P450 2D6 (Homo sapiens) (P10635 whole entry, looked up): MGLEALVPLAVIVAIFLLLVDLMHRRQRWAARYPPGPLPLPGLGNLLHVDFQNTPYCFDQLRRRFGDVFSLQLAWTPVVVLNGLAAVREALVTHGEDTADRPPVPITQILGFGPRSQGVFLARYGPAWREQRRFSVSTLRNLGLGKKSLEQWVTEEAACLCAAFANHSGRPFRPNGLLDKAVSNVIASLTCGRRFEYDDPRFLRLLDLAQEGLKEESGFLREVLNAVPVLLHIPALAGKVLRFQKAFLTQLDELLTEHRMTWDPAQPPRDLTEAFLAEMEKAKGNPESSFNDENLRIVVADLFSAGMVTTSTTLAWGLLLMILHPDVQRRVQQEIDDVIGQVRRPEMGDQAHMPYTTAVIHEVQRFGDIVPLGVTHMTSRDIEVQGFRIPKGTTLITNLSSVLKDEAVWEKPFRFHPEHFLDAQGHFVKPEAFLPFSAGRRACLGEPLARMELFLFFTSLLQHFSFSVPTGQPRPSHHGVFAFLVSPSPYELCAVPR
Chain of Cytochrome P450 2C9 (Homo sapiens) (P11712 whole entry, looked up): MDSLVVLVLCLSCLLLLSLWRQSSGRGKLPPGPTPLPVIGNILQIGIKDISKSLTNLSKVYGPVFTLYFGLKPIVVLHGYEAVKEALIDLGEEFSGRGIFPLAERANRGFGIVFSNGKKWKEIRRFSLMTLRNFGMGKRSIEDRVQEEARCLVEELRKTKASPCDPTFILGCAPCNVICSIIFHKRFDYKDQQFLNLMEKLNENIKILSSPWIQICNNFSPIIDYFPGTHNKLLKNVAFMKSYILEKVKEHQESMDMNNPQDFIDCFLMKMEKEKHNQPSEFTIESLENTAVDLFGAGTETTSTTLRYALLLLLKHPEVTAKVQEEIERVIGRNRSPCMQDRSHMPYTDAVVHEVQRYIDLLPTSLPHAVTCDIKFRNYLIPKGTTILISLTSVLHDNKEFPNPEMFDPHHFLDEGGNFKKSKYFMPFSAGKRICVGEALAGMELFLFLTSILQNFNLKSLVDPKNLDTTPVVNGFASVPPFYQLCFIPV

O=C1NCCN1CCN1CCC(c2cn(-c3ccc(F)cc3)c3ccc(Cl)cc23)CC1
active: Potency [5] 29.8 µM | Potency [6] 26.6 µM | Potency [7] 26.6 µM | Potency [8] 29.8 µM | Potency [9] 4.36 µM
inactive: Potency [1] | Potency [2] | Potency [3] | Potency [4] | Potency [10] | Potency [11]

S=C(SSSSSSC(=S)N1CCCCC1)N1CCCCC1
active: Potency [6] 7.56 µM | Potency [15] 7.83 µM
inactive: viability change, negative = cytotoxic [12] 17.4% [at 15.8 µM] | activity change, negative = cytotoxicity [13] -0.13% [at 15.8 µM] | activation [2] 10.4% [at 15.8 µM] | activity, negative = inhibition [3] -6.79% [at 10.5 µM] | activation [4] 4.08% [at 11.8 µM] | activity change, negative = cytotoxicity [5] 0.702% [at 19 µM] | caspase-3/7 activation [7] 1.75% [at 19 µM] | activity change, negative = cytotoxicity [8] 7.87% [at 19 µM] | activation [14] 19.2% [at 19 µM] | activity change, negative = inhibition [9] -19.3% [at 23.6 µM]

CN(C)c1ccc(N=Nc2ccccc2C(=O)O)cc1
inactive: Potency [12] | Potency [13] | Potency [2] | Potency [3] | Potency [4] | Potency [16] | Potency [7]
active: Potency [5] 61.1 µM | Potency [6] 9.69 µM | Potency [8] 54.5 µM | Potency [14] 21.7 µM | Potency [9] 39.9 µM | Potency [15] 31.7 µM | Potency [11] 25.2 µM

OCCCCl
inactive: Potency [12] | Potency [13] | Potency [2] | Potency [3] | Potency [4] | Potency [5] | Potency [16] | Potency [6] | Potency [7] | Potency [8] | Potency [14] | Potency [9] | Potency [10] | Potency [15] | Potency [11]

CCN(CC)CCCN(c1ccccc1)C1Cc2ccccc2C1
inactive: Potency [12] | Potency [13] | Potency [2] | Potency [16] | Potency [6] | Potency [7] | Potency [8] | Potency [14] | Potency [17] | Potency [15]
active: Potency [5] 23.7 µM | Potency [18] 5.01 µM | Potency [9] 0.389 µM

N[C@@H](CSSC[C@H](N)C(=O)O)C(=O)O
inactive: viability change, negative = cytotoxic [12] -1.61% [at 0.29 µM] | activity change, negative = cytotoxicity [13] 1.93% [at 0.29 µM] | activation [2] 1.61% [at 0.29 µM] | activity change, negative = cytotoxicity [5] -23% [at 0.349 µM] | caspase activation [16] 0.0664% [at 0.349 µM] | activity change, negative = cytotoxicity [6] -1.36% [at 0.349 µM] | caspase-3/7 activation [7] 0.0732% [at 0.349 µM] | activity change, negative = cytotoxicity [8] 6.72% [at 0.349 µM] | activation [14] -0.742% [at 0.349 µM] | Potency [17] | Potency [18] | activity change, negative = inhibition [9] -4.15% [at 0.435 µM] | activity change, negative = inhibition [10] -14.3% [at 0.435 µM] | activity change, negative = inhibition [15] 1.25% [at 0.435 µM] | activity change, negative = inhibition [11] -15.1% [at 0.435 µM]

Cc1cccc(Br)c1
active: Potency [10] 35.8 µM | Potency [15] 40.1 µM
inactive: Potency [12] | Potency [13] | Potency [2] | Potency [16] | Potency [6] | Potency [7] | Potency [8] | Potency [9]

CCN=c1cc2oc3cc(NCC)c(C)cc3c(-c3ccccc3C(=O)OCC)c-2cc1C
inactive: Potency [11]
active: Potency [12] 48.8 µM and 49 µM | Potency [13] 48.8 µM and 49 µM | Potency [3] 8.47 µM and 10.7 µM | Potency [4] 6.89 µM and 5.49 µM | Potency [5] 2.51 µM and 1.54 µM | Potency [16] 27.3 µM | Potency [6] 965 nM and 611 nM | Potency [7] 43.1 µM and 48.6 µM | Potency [8] 2.72 µM and 7.7 µM | Potency [14] 2.42 µM and 1.72 µM | Potency [9] 17.8 µM and 20 µM | Potency [10] 7.94 µM and 10 µM | Potency [15] 7.94 µM and 12.6 µM

CCC(C)c1cc([N+](=O)[O-])cc([N+](=O)[O-])c1OC(=O)OC(C)C (centres undefined)
active: Potency [5] 34.4 µM | Potency [6] 61.1 µM | Potency [8] 61.1 µM | Potency [14] 61.1 µM | Potency [10] 11.2 µM | Potency [15] 35.6 µM | Potency [11] 2.52 µM
inactive: Potency [12] | Potency [13] | Potency [3] | Potency [4] | Potency [16] | Potency [7]

COc1ccc(-n2nc(CCC(=O)N(C)O)cc2-c2ccc(Cl)cc2)cc1
active: Potency [14] 29.8 µM | Potency [9] 15.5 µM | Potency [15] 3.89 µM
inactive: Potency [12] | Potency [13] | Potency [2] | Potency [3] | Potency [4] | Potency [16] | Potency [7]

CC(C)(C)c1cc(/C=C2\SC(=N)NC2=O)cc(C(C)(C)C)c1O
active: Potency [5] 48.6 µM | Potency [6] 54.5 µM | Potency [14] 30.6 µM | Potency [9] 39.9 µM | Potency [10] 20 µM | Potency [15] 1.78 µM
inactive: Potency [12] | Potency [13] | Potency [2] | Potency [3] | Potency [16] | Potency [7]
